{"source": "PubChem BioAssay (NCI)", "note": "Where “and” joins values, the source holds several entries; their conditions need not be identical. Identical values can stand only once. Compounds without any hit were thinned out: in the full panel of roughly 83,000, 20% have a hit.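 The endpoint reported here, percent growth, reads 100 for growth as untreated, 0 for no net growth and -100 for all cells dead.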 Calls of active or inactive are those of the source. How the source made its calls: active means growth percent below 10; inactive means the rest.", "data": [{"test_system": "MDA-MB-468 breast", "assay": "NCI-60 one-dose screen, 48 h (100 = growth as untreated, 0 = no growth, -100 = all killed)", "conditions": "10 µM unless noted", "values": [{"smiles": "O=C(O)c1ccc(NC(=O)c2ccc(-c3cccc([N+](=O)[O-])c3)o2)cc1", "growth": "99.8% (inactive)"}, {"smiles": "CCN1CCN(Cc2ccc(C(=O)Nc3nc4ccc(Oc5ccnc(C(=O)NC)c5)cc4s3)cc2C(F)(F)F)CC1", "growth": "36.1% (inactive)"}, {"smiles": "COc1cc(/C(=C2/O[C@@H]([C@H]3COC(C)(C)O3)[C@H]3OC(C)(C)O[C@@H]23)c2ccc3ccccc3c2)cc(OC)c1OC", "growth": "51.2% (inactive)"}, {"smiles": "COc1ccc(/C(=C2\\O[C@@H]([C@H]3COC(C)(C)O3)[C@H]3OC(C)(C)O[C@@H]23)c2cc(OC)c(OC)c(OC)c2)cc1O", "growth": "96.4% (inactive)"}, {"smiles": "CNC(=S)NNC(=O)C1CC1", "growth": "108% (inactive)"}, {"smiles": "COc1c(N2CC3CCCN(C(C)=O)C3C2)c(F)cc2c(=O)c(C(=O)N[C@H]3C(O)[C@@H](O)C(CO)O[C@H]3O)cn(C3CC3)c12", "note": "(stereo not given in full)", "growth": "98% (inactive)"}, {"smiles": "COc1cc2nc(Cl)nc(Nc3cccc(C4=Nc5c(N)nc(N)nc5NC(c5ccc(F)cc5)C4)c3)c2cc1OC", "note": "(stereo not given)", "growth": "45.8% (inactive)"}, {"smiles": "c1ccc2c(c1)Nc1cc3ccccc3cc1N2", "growth": "40.3% (inactive)"}, {"smiles": "COc1cccc(-c2nn(-c3ccccc3)cc2-c2ccnc(NCCCNS(=O)(=O)c3ccc(Br)cc3)c2)c1", "growth": "35.5% (inactive)"}, {"smiles": "Cc1cc(-c2ccccc2)cc(SC#N)[n+]1[O-]", "growth": "34.8% (inactive)"}, {"smiles": "O=C(CSc1nc(-c2ccccc2)cn1-c1ccc(Cl)cc1)c1ccc([N+](=O)[O-])cc1", "growth": "72.5% (inactive)"}, {"smiles": "CC(C)(C)OC(=O)CC(S(=O)(=O)c1ccccc1)S(=O)(=O)c1ccccc1", "growth": "-23.7% (active)"}, {"smiles": "O=C1c2cccc(NCCN=Cc3cc([N+](=O)[O-])ccc3O)c2C(=O)c2c(NCCN=Cc3cc([N+](=O)[O-])ccc3O)cccc21", "growth": "43.4% (inactive)"}, {"smiles": "COC(=O)C(Cc1ccccc1)NC(=O)c1ccc(NC(=O)c2[nH]c(C)c(Cl)c2Cl)c(OC(C)C)c1", "note": "(stereo not given)", "growth": "96.8% (inactive)"}, {"smiles": "CC(C)(C)n1cc(-c2ccnc(NCCNS(=O)(=O)c3ccc(Br)cc3)c2)c(-c2cccc(O)c2)n1", "growth": "2.11% (active)"}, {"smiles": "COc1ccc(C2=NN(C=O)C(c3cccc(Nc4ccnc5cc(Cl)ccc45)c3)C2)cc1", "note": "(stereo not given)", "growth": "-3.92% (active)"}, {"smiles": "COc1ccccc1/C=N\\N=C(N/N=C/c1ccccc1OC)N/N=C/c1ccccc1OC", "growth": "58.3% (inactive) and 10.5% (inactive)"}, {"smiles": "CCOC(=O)C1=CSC2=NC3=C(CCC/C3=C\\c3cc(OC)c(OC)c(OC)c3)C(c3cc(OC)c(OC)c(OC)c3)N12", "note": "(stereo not given)", "growth": "33.8% (inactive)"}, {"smiles": "O=C1OCC/C1=C\\OCCCO/C=C1\\CCOC1=O", "growth": "92.8% (inactive)"}, {"smiles": "CCCCC(C#N)C(N)=O", "note": "(stereo not given)", "growth": "119% (inactive)"}, {"smiles": "COc1cnc2c(c1)C(=O)c1c-2n(CCCCl)c(=O)c2ccncc12", "growth": "34.1% (inactive)"}, {"smiles": "COc1cc2nc(-c3ccc(C(F)(F)F)cc3)cc(OCCCN3CCCC3)c2cc1OC", "growth": "43.8% (inactive)"}, {"smiles": "Clc1ccc(Nc2nccc(Nc3ccc4[nH]ncc4c3)n2)cc1", "growth": "33.6% (inactive)"}, {"smiles": "COC(=O)c1c(C(=O)OC)c2n(CC(=O)Nc3cccc4cccnc34)c3ccccc3n2c1C(=O)c1ccc(C)cc1", "growth": "98.6% (inactive)"}, {"smiles": "COc1ccc(-c2nnc(SCC(=O)Nc3ccc(C(=O)/C=C/c4ccc(Cl)cc4)cc3)o2)cc1OC", "growth": "99.4% (inactive)"}, {"smiles": "COc1cc2c(cc1OC)-c1cc(OC)c(OC)cc1C(CN(C)C)C2", "note": "(stereo not given)", "growth": "66.4% [100 µM] (inactive)"}, {"smiles": "Cc1ccc(S(=O)(=O)N/N=C2\\CCCc3ccccc32)cc1", "growth": "95.7% (inactive)"}, {"smiles": "CS(=O)(=O)c1ccc(/C(=N/NC(N)=S)c2ccc(F)cc2)cc1", "growth": "88.2% (inactive)"}, {"smiles": "O=[N+]([O-])c1ccc(Sc2ccncn2)c([N+](=O)[O-])c1", "growth": "24% (inactive)"}, {"smiles": "C[C@]12CCC(=O)C[C@H]1CC[C@@H]1[C@@H]2CC[C@@]2(C)[C@H]1CC[C@]2(O)C(=O)CO", "growth": "99.8% (inactive)"}, {"smiles": "OCCS", "growth": "100% (inactive)"}, {"smiles": "CN1C/C=C\\CCOc2cccc(c2)-c2ccnc(n2)Nc2cccc(c2)C1", "growth": "-58.2% (active)"}, {"smiles": "NC(=O)c1cccc(-n2ccc3cc(NC(=O)Nc4ccc(N5CCOCC5)c(C(F)(F)F)c4)ccc32)n1", "growth": "0.818% (active)"}, {"smiles": "COc1nccc2cc3c(=O)n4c(cc5ccccc54)c(=O)n3c12", "growth": "89.4% (inactive)"}, {"smiles": "O=C(O)c1ccc(-n2cc(CNc3cc(F)c(F)c(F)c3)c(-c3cccc(F)c3)n2)cc1", "growth": "95.4% (inactive)"}, {"smiles": "O=S(=O)(O)c1ccc2cc(O)ccc2c1", "growth": "101% (inactive)"}, {"smiles": "O=C(C(Br)C(Br)c1ccccc1)C(Br)C(Br)c1ccccc1", "note": "(stereo not given)", "growth": "-44.4% (active)"}, {"smiles": "CC1=NN(c2ccccc2Cl)C(=O)/C1=C\\c1cn(S(=O)(=O)c2ccc(C)cc2)c2ccccc12", "growth": "119% (inactive)"}, {"smiles": "O=C1O[C@@H](c2ccccc2Cl)[C@@H]2c3cc4c(cc3CCN12)OCO4", "growth": "96.2% (inactive)"}, {"smiles": "C[C@]12CC[C@@H]3c4ccc(O)c(N)c4CC[C@H]3[C@@H]1CC[C@@H]2O", "growth": "59.8% (inactive)"}]}]}
